PubChem BioAssay (NCI)
The panel holds about 83,000 compounds, 20% with a hit somewhere; the sample as a whole holds those more often.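 Testing used 96-well plates and a 48-hour single-concentration exposure. Example: -40 means 40% of the starting cells died.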 Activity calls are given as the source filed them. Rule for the calls: active = growth percent below 10; inactive = the rest.

How the values were obtained:
Assay in all cases: NCI-60 one-dose screen, 48 h (100 = growth as untreated, 0 = no growth, -100 = all killed)
Conditions in all cases: 10 µM
T-47D breast = test system: T-47D breast
BT-549 breast = test system: BT-549 breast
MDA-MB-435 melanoma = test system: MDA-MB-435 melanoma
SW-620 colon = test system: SW-620 colon
MCF7 breast = test system: MCF7 breast
HCT-116 colon = test system: HCT-116 colon
HCC-2998 colon = test system: HCC-2998 colon
KM12 colon = test system: KM12 colon

Measured: growth

COc1ccc(COC(=O)CC(C)C)cc1
inactive: T-47D breast 96.7% | BT-549 breast 100% | MDA-MB-435 melanoma 107% | SW-620 colon 105% | MCF7 breast 99.7% | HCT-116 colon 96.3% | HCC-2998 colon 103% | KM12 colon 98%

CC(C)C[C@H](NC(=O)Cn1ccc2ccccc2c1=O)B(O)O
inactive: T-47D breast 39.6% | BT-549 breast 58.4% | SW-620 colon 42.8% | MCF7 breast 31.4% | HCT-116 colon 32.3% | HCC-2998 colon 72.2% | KM12 colon 93.4%
active: MDA-MB-435 melanoma 3.38%

CCOC(=O)c1ccc(N(C=O)CCC(=O)CCl)cc1
inactive: HCC-2998 colon 14.2%
active: T-47D breast -4.12% | BT-549 breast -63.2% | MDA-MB-435 melanoma -23.9% | SW-620 colon 7.93% | MCF7 breast -8.44% | HCT-116 colon 1.64% | KM12 colon 4.98%

CCOC(=O)c1ccc(NC(=O)Nc2nncs2)cc1
active: MDA-MB-435 melanoma -41.3%
inactive: T-47D breast 49.3% | BT-549 breast 13.7% | SW-620 colon 18% | MCF7 breast 21.7% | HCT-116 colon 12.6% | HCC-2998 colon 18.8% | KM12 colon 12.4%

C#CCn1c(-c2cccc(OCCCCl)c2)nc2c1c(=O)n(C)c(=O)n2C
inactive: T-47D breast 18% | BT-549 breast 13.8% | MDA-MB-435 melanoma 78.9% | SW-620 colon 95% | MCF7 breast 84.7% | HCT-116 colon 51.9% | HCC-2998 colon 104% | KM12 colon 56.5%

Cc1cc(C)c(/C=C2\C(=O)Nc3ccc(NC(=O)CCCCCCC(=O)NO)cc32)[nH]1
inactive: T-47D breast 15.3% | BT-549 breast 47.5% | MCF7 breast 12.2% | HCC-2998 colon 40.2% | KM12 colon 60.2%
active: MDA-MB-435 melanoma 2.24% | SW-620 colon 5.42% | HCT-116 colon -77.2%

COc1cc(Cn2c(-c3ccccc3)c(Cl)c3c2-c2oncc2CC3)cc(OC)c1
inactive: T-47D breast 73.8% | BT-549 breast 87.4% | SW-620 colon 15.8% | MCF7 breast 102% | HCT-116 colon 47.5% | HCC-2998 colon 84.4% | KM12 colon 41.7%
active: MDA-MB-435 melanoma -0.829%

CC1(CO)CCCC12OCCO2 (stereo unspecified)
inactive: T-47D breast 111% | BT-549 breast 99.9% | MDA-MB-435 melanoma 92.8% | SW-620 colon 108% | MCF7 breast 95.2% | HCT-116 colon 105% | HCC-2998 colon 111% | KM12 colon 112%

COC(=O)c1cnc2c(c1)Oc1ccc(Cl)cc1-c1cc(C)nn1-2
inactive: T-47D breast 59.9% | BT-549 breast 83.4% | MDA-MB-435 melanoma 91.3% | SW-620 colon 66% | MCF7 breast 83.4% | HCT-116 colon 42.6% | HCC-2998 colon 92.1% | KM12 colon 85.8%

Nc1ccccc1NC(=O)CCCCCCC(=O)Nc1ccc2c(c1)/C(=C/c1ccc[nH]1)C(=O)N2
inactive: T-47D breast 37.9% | BT-549 breast 22% | MDA-MB-435 melanoma 37.8% | SW-620 colon 47.4% | MCF7 breast 15.9% | HCT-116 colon 17% | HCC-2998 colon 70.2% | KM12 colon 13.7%

CC(C)OP(=O)(O)c1ncc(-c2ccc(C(F)(F)F)cc2)c(NC2CCCCCC2)n1
inactive: T-47D breast 41.7% | BT-549 breast 86.6% | MDA-MB-435 melanoma 62.7% | SW-620 colon 54.7% | MCF7 breast 51.1% | HCT-116 colon 53.1% | HCC-2998 colon 89.8% | KM12 colon 48%

Cc1ccc(-c2cc(-c3cccc(Nc4ccnc5cc(Cl)ccc45)c3)nc3nc(N)[nH]c(=O)c23)cc1
inactive: T-47D breast 35% | BT-549 breast 86.4% | MDA-MB-435 melanoma 99.8% | SW-620 colon 95.8% | MCF7 breast 72.5% | HCT-116 colon 91.3% | HCC-2998 colon 91.5% | KM12 colon 70.5%

COc1ccc2oc(=O)cc(C(c3ccc[nH]3)c3ccc[nH]3)c2c1
active: BT-549 breast -13.4% | MDA-MB-435 melanoma -24.3% | HCT-116 colon -3.62% | HCC-2998 colon -5.71% | KM12 colon 4.33%
inactive: T-47D breast 22.5% | SW-620 colon 25.6% | MCF7 breast 13.9%

COc1ccc(-c2cn[nH]c2-c2cc(OC)c(OC)c(OC)c2)cc1
inactive: T-47D breast 45.6% | SW-620 colon 20.5%
active: BT-549 breast -13.8% | MDA-MB-435 melanoma -19% | MCF7 breast 5.37% | HCT-116 colon 0.33% | HCC-2998 colon 6.62% | KM12 colon 4.39%

CC(C)/C(=N/O)c1ccccc1
inactive: T-47D breast 114% | BT-549 breast 111% | MDA-MB-435 melanoma 107% | SW-620 colon 114% | MCF7 breast 107% | HCT-116 colon 109% | HCC-2998 colon 106% | KM12 colon 117%

CCCCOCC(=O)NC(NP(=O)(N(C)C)N(C)C)C(Cl)(Cl)Cl (stereo unspecified)
inactive: BT-549 breast 117% | MDA-MB-435 melanoma 102% | SW-620 colon 108% | MCF7 breast 103% | HCT-116 colon 96.6% | HCC-2998 colon 103% | KM12 colon 133%
active: T-47D breast 7.73%

COc1ccc(C2CC(c3ccc(-c4ccccc4)cc3)=NN2c2ccc(S(N)(=O)=O)cc2)cc1 (stereo unspecified)
inactive: T-47D breast 52.5% | BT-549 breast 98.5% | MDA-MB-435 melanoma 76% | SW-620 colon 81.1% | MCF7 breast 58.6% | HCT-116 colon 56.7% | HCC-2998 colon 58.2% | KM12 colon 37.5%

CCOC(=O)CNC(=O)Nc1ccc(Oc2ccc(NC(=O)NCC(=O)OCC)cc2)cc1
inactive: T-47D breast 106% | BT-549 breast 111% | MDA-MB-435 melanoma 95.4% | SW-620 colon 98% | MCF7 breast 76.4% | HCT-116 colon 98.1% | HCC-2998 colon 93.3% | KM12 colon 105%

O=C(c1ccc(Cl)cc1)c1no[n+]([O-])c1C(=O)c1ccc(Cl)cc1
inactive: T-47D breast 89.6% | BT-549 breast 98.7% | MDA-MB-435 melanoma 89.8% | SW-620 colon 44.2% | MCF7 breast 92.1% | HCT-116 colon 49% | HCC-2998 colon 113% | KM12 colon 88.5%

O=[N+]([O-])c1cc2ncccc2c2ncccc12
inactive: T-47D breast 74.6% | BT-549 breast 89.6% | MDA-MB-435 melanoma 61.9% | SW-620 colon 85.4% | MCF7 breast 60.6% | HCT-116 colon 53.5% | HCC-2998 colon 108% | KM12 colon 96.3%

COc1cccc(C(=O)NNc2nc(N3CCOCC3)nc(N3CCN(C(c4ccccc4)c4ccccc4)CC3)n2)c1
inactive: T-47D breast 59.2% | BT-549 breast 87.9% | MDA-MB-435 melanoma 96.8% | SW-620 colon 96.5% | MCF7 breast 79.8% | HCT-116 colon 85.4% | HCC-2998 colon 100% | KM12 colon 77.7%

Cc1ccc2oc(=O)cc(/C(=C3/C=CC=N3)c3ccc[nH]3)c2c1
active: T-47D breast -1.91% | BT-549 breast -11.4% | MDA-MB-435 melanoma -24.8% | MCF7 breast 7.32% | HCT-116 colon 1.45% | HCC-2998 colon -17% | KM12 colon -17.6%
inactive: SW-620 colon 20.9%

C#C[C@]1(O)CC[C@H]2[C@@H]3CC[C@H]4CC(F)(F)CC[C@]4(C)[C@H]3CC[C@@]21C
inactive: T-47D breast 64.7% | BT-549 breast 58.6% | MDA-MB-435 melanoma 84% | SW-620 colon 87.9% | MCF7 breast 88.9% | HCT-116 colon 76.6% | HCC-2998 colon 112% | KM12 colon 87.2%

COc1cc(CSc2nc3ccc(C)cc3c(=O)n2Cc2ccccc2)cc(OC)c1OC
inactive: T-47D breast 34.1% | BT-549 breast 34.8% | SW-620 colon 25.8% | MCF7 breast 18% | HCT-116 colon 25.2% | HCC-2998 colon 43% | KM12 colon 25.3%
active: MDA-MB-435 melanoma -5.84%

Cc1cc(C#Cc2ccccc2)ccc1-n1c(/C=C/c2cc(O)ccc2O)nc2ccccc2c1=O
active: T-47D breast -16.8% | BT-549 breast -11.1% | MDA-MB-435 melanoma -56.3% | SW-620 colon 5.7% | MCF7 breast 2.03% | HCT-116 colon -43.8% | HCC-2998 colon -49.6% | KM12 colon -5.21%

CN(C)c1ccc2c(c1)OC(N)=C(C#N)C2c1ccc2c(c1)CCCN2C (stereo unspecified)
active: MDA-MB-435 melanoma -5.69% | HCT-116 colon 7.88%
inactive: T-47D breast 44.5% | BT-549 breast 49.4% | SW-620 colon 35% | MCF7 breast 18.1% | HCC-2998 colon 26.7% | KM12 colon 23.1%

CC(C)OCc1cc(CN2CCN(c3cccc(Cl)c3)CC2)c(O)c2ncccc12
active: T-47D breast 3.25% | BT-549 breast -46% | MDA-MB-435 melanoma -28.5% | SW-620 colon -3.23% | MCF7 breast 4.89% | HCT-116 colon -55.5% | HCC-2998 colon -21.6% | KM12 colon -23%

COc1cc(CSc2nc3ccc(C)cc3c(=O)n2-c2ccccc2)cc(OC)c1OC
inactive: T-47D breast 28.2% | BT-549 breast 19.6% | SW-620 colon 29.7% | MCF7 breast 19.9% | HCT-116 colon 26.6% | HCC-2998 colon 49.7% | KM12 colon 25.3%
active: MDA-MB-435 melanoma -20%

NS(=O)(=O)c1ccc(N2N=C(c3ccc(-c4ccccc4)cc3)CC2c2ccc(Cl)cc2)cc1 (stereo unspecified)
inactive: T-47D breast 74.6% | BT-549 breast 116% | MDA-MB-435 melanoma 77.4% | SW-620 colon 93.2% | MCF7 breast 62.6% | HCT-116 colon 50.4% | HCC-2998 colon 89.3% | KM12 colon 68.6%

Cc1ccc(C)c(S(=O)(=O)NC2c3ccccc3Oc3ccccc32)c1
inactive: T-47D breast 72.1% | BT-549 breast 102% | MDA-MB-435 melanoma 107% | SW-620 colon 88.8% | MCF7 breast 90.8% | HCT-116 colon 91.8% | HCC-2998 colon 104% | KM12 colon 102%

N#Cc1ncc(-c2cc(F)ccc2F)c(NC2CCCCCC2)n1
inactive: T-47D breast 69.5% | BT-549 breast 76.2% | MDA-MB-435 melanoma 93.6% | SW-620 colon 96.1% | MCF7 breast 82.3% | HCT-116 colon 85.6% | HCC-2998 colon 82.3% | KM12 colon 36.4%

COc1ccc(OC)c([N+](=O)[O-])c1C=O
inactive: T-47D breast 56.5% | BT-549 breast 117% | MDA-MB-435 melanoma 101% | SW-620 colon 65.1% | MCF7 breast 38.2% | HCT-116 colon 50.7% | HCC-2998 colon 110% | KM12 colon 95.8%
